This is part of a sample that, as a whole, favours compounds with a hit. Of some 83,000 tested, about 20% had one in any assay.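 Treatment: one concentration, 48 hours, 96-well format. Scoring: percent growth, with anything below 10 considered active.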 A number with no mark means an inactive call. The source made the active and inactive calls.

What all share (assay): NCI-60 one-dose screen, 48 h (100 = growth as untreated, 0 = no growth, -100 = all killed)
Holding throughout (details): 10 µM unless noted

Test [1] deals with T-47D breast.
Test [2] has as its system BT-549 breast.
Test [3] relates to MDA-MB-435 melanoma.
The subject of test [4] is SW-620 colon.
In test [5] the test system is MCF7 breast.
Test [6] deals with HCT-116 colon.
The test system of test [7] is KM12 colon.
The test system of test [8] is HCC-2998 colon.

With `COc1ccc(C(=S)N2CCN(c3ccc(Cl)cc3)CC2)cc1`, the growth in test [1] was 88.1%; in test [2], 95.4%; in test [3], 120%; in test [4], 106%; in test [5], 94%; in test [6], 96%. Further, the growth in test [7] was 101%.

Take `CN1CCN(CC(=O)Nc2ccc3ncnc(Nc4ccc(Oc5cccc(C(F)(F)F)c5)c(Cl)c4)c3c2)CC1`: the growth in test [1] is 44.4%; in test [2], 73.1%; in test [3] it was -86% (active); in test [4] it was -68% (active); in test [5] it was -51.3% (active); in test [6], 6.69% (active). Besides, the growth in test [7] is 23.5%.

In the case of `COc1cc(/C=C/C(=O)/C=C(O)/C=C/c2ccc(OC(=O)C34CC5CC(CC(C5)C3)C4)c(OC)c2)ccc1OC(=O)C12CC3CC(CC(C3)C1)C2`, the growth in test [1] is 97.9%; in test [2], 104%; in test [3] it was 106%; in test [4], 98.4%; in test [5], 98.5%; in test [6], 89.9%. Besides, in test [7], the growth is 113%.

Turning to `CNCc1cccc2c1OCCOCCOCCNS(=O)(=O)c1ccc(cc1)-c1cnc(N)c(n1)C(=O)N2`, the growth in test [1] is 70.4%; in test [2], 28.3%; in test [3] it was 35.1%; in test [4] it was 15.5%; in test [5] it was 11.8%; in test [6], 7.19% (active). Moreover, in test [7], the growth is 20.2%.

With `CN1CCN(C(=O)[C@@]2(C)CC[C@]3(C)CC[C@]4(C)C(=CC[C@@H]5[C@@]6(C)CCC(=O)NC(C)(C)[C@@H]6CC[C@]54C)[C@@H]3C2)CC1`, the growth in test [1] is 39.2%; in test [2], 45.9%; in test [3], 46.1%; in test [4], 19.7%; in test [5], 45%; in test [6], 21.8%. Moreover, the growth in test [7] was 46.8%.

Regarding `Cc1c(CN)cc(-c2ccc(Cl)cc2)n1-c1ccccc1`, the growth in test [1] is 52.5%; in test [2], 74.9%; in test [3], 97.1%; in test [4], 89.4%; in test [5], 75.1%; in test [6], 67.3%. Moreover, the growth in test [8] was 107%; in test [7] it was 99.9%.

For `[2H]C([2H])([2H])Oc1ccc(F)cc1/C=C/C(=O)/C=C(/C=C/c1cc(F)ccc1OC([2H])([2H])[2H])OB(F)F`, the growth in test [1] is 54.2%; in test [2], 87.7%; in test [3], 70.8%; in test [4], 45.1%; in test [5] it was 37%; in test [6] it was 43.2%. In test [7], the growth was 101%.

With `COc1ccc(/C=C/C(=O)c2cc(OC)c(OC)c(OC)c2)cc1OCC(=O)Nc1nc2ccc(OC(F)(F)F)cc2s1`, the growth in test [1] is 24.3%; in test [2], 25.7%; in test [3], -51.3% (active); in test [4], 6.16% (active); in test [5] it was 4.06% (active); in test [6], -75.5% (active). Moreover, the growth in test [7] was -14.3% (active).

As to `FC(F)(F)Oc1cccc(-c2cnc3ccc(-c4ccncc4)nn23)c1`, the growth is -0.156% (active) in test [1]; 25.2% in test [2]; 12.3% in test [3]; 23.2% in test [4]; 10.7% in test [5]; 10.8% in test [6]. Moreover, the growth in test [7] is 8.63% (active).

Consider `Cc1ccc(/C=C(\C#N)n2nnc3cc(F)c(F)cc32)cc1`, for which the growth in test [1] is -10.3% (active); in test [2], -18.4% (active); in test [3], -35.4% (active); in test [4], 9.9% (active); in test [5] it was 12.6%; in test [6], -76.6% (active). The growth in test [7] is 8% (active).

For the compound `COc1ccc(/C=C/c2ccc3ccccc3n2)c(OC)c1`, the growth was 72.8% in test [1]; 67.8% in test [2]; -5.31% (active) in test [3]; 38.1% in test [4]; 57% in test [5]; 62.3% in test [6]. Further, the growth in test [7] was 52.5%.

For the compound `O=c1c2ccccc2c(=O)c2c1sc1c(=O)c3ccc(O)cc3c(=O)c12`, the growth in test [1] is -27.5% (active); in test [2], -92.6% (active); in test [3], -86.2% (active); in test [4] it was -71.1% (active); in test [5], -52.2% (active); in test [6], -29.2% (active). For the same compound, in test [7], the growth was -31.5% (active).

Regarding `CC[C@]12C=CCN3CC[C@@]4(c5ccc(OC)cc5N(C)[C@H]4[C@@](O)(C(=O)OC)[C@@H]1OC(=O)CCC[P+](c1ccccc1)(c1ccccc1)c1ccccc1)[C@@H]32`, the growth was 1.08% (active) in test [1]; 11% in test [2]; -21.6% (active) in test [3]; 17.4% in test [4]; -3.34% (active) in test [5]; 8.72% (active) in test [6]. In test [7], the growth is -27.2% (active).

Consider `COc1cc(OC)cc(-c2ccc(-c3ccc(C(=N)N)o3)o2)c1`, for which the growth in test [1] is 49.3%; in test [2], 85.8%; in test [3], -27.5% (active); in test [4], 2.04% (active); in test [5] it was 8.92% (active); in test [6], -8.08% (active). In addition, in test [7], the growth was 17.6%.

`COc1ccc(Oc2nc(Nc3ccc(N4CCOCC4)cc3)ncc2NC(=O)Nc2cc(OC)cc(OC)c2)cc1`: the growth in test [1] was 48.8%; in test [2], 12.5%; in test [3] it was 6.76% (active); in test [4], 19.6%; in test [5], 41.7%; in test [6] it was -55.5% (active). The growth in test [8] was 9.48% (active); in test [7], 24%.

On to `Cn1c(=O)c2[nH]c(SCC(=O)Nc3ccc(C(=O)/C=C/c4ccccc4Cl)cc3)nc2n(C)c1=O`, for which the growth in test [1] is 92.4%; in test [2], 83.3%; in test [3] it was 92%; in test [4], 95.8%; in test [5], 69.4%; in test [6], 58.5%. Also, in test [7], the growth is 97.9%.

For `Cc1cc2c(cc1C)N(C(=O)CCl)CC(=O)N2`, the growth in test [1] was 15.6%; in test [2], 18.9%; in test [3], 54.9%; in test [4], -48.2% (active); in test [5], 19.6%; in test [6], -10.9% (active). Besides, the growth in test [7] is 60.2%.
